Assay outcomes (PubChem)
The entries come from a sample that favours hits as a whole.
Dicer inh: inhibitors of Dicer pre-microRNA processing, primary screen, biochemical, cat-ELCCA, chemiluminescence. Endoribonuclease Dicer (Homo sapiens), Q9UPY3. cat-ELCCA pre-miR-21 Dicer processing; active compounds read high. z-score at 25 µM. 47,000 tested, 6% active; in the data active = z-score above about 3, passing the limit was not always enough;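 also: plate controls were vehicle for no effect and no enzyme for full effect; higher signal means more uncleaved substrate so more Dicer inhibition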
* marks the source's active call; other numbers are inactive results.

SMILES	Dicer inh
C=CCNC(=O)C(=O)NCCc1c[nH]c2ccccc12	3.7*
COc1cc(OC)cc(C(C)(C)OC(=O)N[C@@H](C)C(=O)O)c1	-1.2
COC(=O)c1cc(OC(=O)c2nn(-c3ccccc3)nc2C)n(-c2ccccc2)n1	0.58
Cc1ccc(-c2nnc3c4ccccc4c(C)nn23)cc1S(=O)(=O)N1CCCCC1	1.4
Nc1cccc(-c2nc3ccc(N)cc3[nH]2)c1	-1.6
N#Cc1cnn(C(=O)c2cccs2)c1C1CC1	0.88
O=C1NNC(c2ccccc2)C1c1ccccc1 (stereo unspecified)	3.5*
CNC(=O)NCc1c(N(C)C)cccc1N(C)C	0.84
CCCCOC(=O)c1ccc2c(c1)C(=O)NC2=O	1.5
O=C(O)CCCNc1ncnc2ccccc12	-0.76
CCCCc1c(C)nc2ccccc2c1SCCC(=O)O	3.7*
CCOc1ccc(S(=O)(=O)N2CCCN(S(=O)(=O)c3ccc(OCC)cc3)CC2)cc1	0.4
CN(C)CCCNc1ncnc2c1sc1nc3c(cc12)COC(C)(C)C3	0.49
CN(C)/C=N/c1ncc(-c2ccc(Br)s2)s1	-2.9
CC(C)(C)NC(=S)N/N=C/c1ccc(O)cc1O	2.2
Nc1nc2ncc(CNc3ccc(C(=O)N[C@@H](CCC(=O)O)CC(=O)O)cc3)nc2c(=O)[nH]1	0.42
Cc1ccc2nc(Nc3nc(C)c4ccccc4n3)[nH]c(=O)c2c1	-0.36
O=S(=O)(Nc1ccccc1N1CCOCC1)c1ccc(S(=O)(=O)c2ccccc2)s1	0.33
Oc1ccc(Cl)cc1C1=NN2C(C1)c1ccccc1OC2c1ccsc1 (stereo unspecified)	6.7*
Cc1cc(NC(=O)c2nc3ncccn3n2)no1	-0.17
COc1ccc(-c2noc(-c3ccc(OC)c(OC)c3)n2)cc1OC	-0.23
Clc1cc(Cl)c(N/N=C2\CCCc3occc32)c(Cl)c1	2
Cc1cc(C)c(Nc2nc3cc(Br)cc(C)c3s2)c(C)c1	3.8*
CCCOC(=O)C1=C(C)NC2=C(C(=O)CC(C)(C)C2)C1c1cc(Br)c(O)c(OC)c1 (stereo unspecified)	-0.1
CCCCCC(C)n1[nH]c(=O)c2c(C)cc(=O)[nH]c21 (stereo unspecified)	-5.1
SMILES	Dicer inh
c1ccc(C2Nc3cccc4cccc(c34)N2)cc1	6.2*
Cc1ccc(NC(=O)/C=C/C(=O)Nc2ccc(C)c(Cl)c2)cc1Cl	0.84
CN1c2ccsc2C(=O)/C(=C\Nc2ccccc2Cl)S1(=O)=O	-0.04
C=CCOc1ccc(C2c3c(oc4cc(C)c(C)cc4c3=O)C(=O)N2CCCN2CCOCC2)cc1 (stereo unspecified)	0.07
CC(C)C12CN3CC(C(C)C)(CN(C1)C3c1ccc(O)cc1O)C2=O (stereo unspecified)	5.7*
O=c1oc(Nc2ccccc2)nc2ccccc12	3.6*
COc1cccc(NC(=S)NCCO)c1	2.3
Clc1ccc(Nc2cc(-c3ccccc3)nc3ncnn23)cc1	-0.01
CC(C)=N/N=C1/N=C(c2ccc(Cl)cc2)CS1	5.2*
COc1ccc(OC)c(SCc2nnc(-c3ccc([N+](=O)[O-])c(C)c3)o2)c1	-0.81
COC(=O)C/C(=N/NS(=O)(=O)c1ccc(C)cc1)C(=O)OC	-1.9
CCOC(=O)c1ccc(CSc2n[nH]c(C)n2)o1	-1
O=c1sc(-c2ccccc2)ncc1-c1ccccc1	-0.08
O=C(Nc1cscc1S(=O)(=O)c1ccc(Cl)cc1)C(Cl)(Cl)Cl	-1.4
Clc1ccc(C2=NN3COc4ccccc4C3C2)cc1 (stereo unspecified)	2.1
CC1=C(C(=O)OCc2ccccc2)C(c2ccc(OCc3ccccc3)cc2)n2ncnc2N1 (stereo unspecified)	3.1*
Cc1ccc(-c2nn(CCO)c(=O)c3ccccc23)cc1C	1.7
Nc1ccc(Nc2ccc(N)cc2S(=O)(=O)O)cc1	44*
CC1=C(C(=O)OCCOC(C)C)C(c2ccc(O)cc2)C2=C(CC(C)(C)CC2=O)N1 (stereo unspecified)	1.7
COC(=O)c1ccc(S(=O)(=O)Nc2ccc(N3CCOCC3)cc2)n1C	3.6*
CCOC(=O)c1sc2nc3n(c(=O)c2c1C)CCCC3C(=O)OCC (stereo unspecified)	1.6
CC(C)Cn1c(Cc2ccccc2)nc2ccccc21	0.3
CC(C)CNc1nc(Oc2ccc(=O)n(C)n2)nc(N2CCOCC2)n1	1.6
CN(C)c1ccc(NC(=O)c2ccc(Cl)cc2)cc1C(=O)O	0.14
CNC(=S)NNC(=O)c1ccccc1Cl	-0.28
SMILES	Dicer inh
Clc1ccc(-c2noc(CSc3nc4ccccc4n4cccc34)n2)cc1	-0.24
N#CC(Nc1cc(C(F)(F)F)cc(C(F)(F)F)c1)c1ccccc1 (stereo unspecified)	1.1
Cc1ccc(CSc2nccc(-c3nn(-c4ccc(F)cc4)ccc3=O)n2)cc1	0.94
Cc1ccc(CSC2=NCC(C)N2)cc1 (stereo unspecified)	3.2*
CCN(c1nc(C)cc(OC)n1)S(=O)(=O)c1ccc(C)cc1	2.1
C=C1SC(Nc2ccccc2Cl)=NC1(CC)CC	-0.11
CC(=O)NCc1ccc(S(=O)(=O)NN)cc1	-7.5
CC(C)(O)C#Cc1ccc(/C=N/Nc2c(Cl)cc(Cl)cc2Cl)cc1	2.5
C=CCSc1n[nH]c(=O)[nH]c1=O	-0.51
Brc1cccc(-c2nc3ccccc3[nH]2)c1	2.3
Cn1c2c(c(=O)n(C)c1=O)CN(Cc1cccnc1)CN2	-1.6
Cc1ccc(SCc2cn3c(C)cccc3n2)cc1	2
CCCCCC(C)NC(=O)C1c2ccccc2Oc2ccccc21 (stereo unspecified)	-0.35
COC(=O)C1=C(C)NC2=C(C(=O)c3ccccc32)C1c1ccccc1Cl (stereo unspecified)	-1
Cc1ccc(C2C3=C(Nc4ncnn42)c2ccccc2CCC3)cc1 (stereo unspecified)	2
Cc1nc(C(F)(F)F)ccc1C(=O)N1C=CC(C(F)(F)F)=NCC1	0.47
Cc1ccsc1/C=C/c1cc(C(F)(F)F)[nH]c(=O)n1	1.1
Cn1c(=O)c2c(NCc3ccccc3)cc(=O)n(-c3ccccc3)c2n(C)c1=O	0.68
COCCOC(=O)C1=C(C)NC2=C(C(=O)CC(c3cccs3)C2)C1c1ccc(O)c(OC)c1 (stereo unspecified)	2.5
CC/C(=N\OC(=O)NS(=O)(=O)c1ccc(C)cc1)c1ccc(-c2ccccc2F)cc1	-1.4
O=C(OCC1CC1)c1cnc(Sc2cc(C(F)(F)F)cc(C(F)(F)F)c2)nc1C(F)(F)F	17
Cn1nc(-c2ccc(-c3ccn(C(=O)c4cccc(C(F)(F)F)c4)n3)s2)cc1C(F)(F)F	-1.6
CCOC(=O)C1=C(C)N(c2ccc(Br)cc2)C(=O)C1	3.8*
CS/C(=C(/C#N)S(=O)(=O)C(C)C)N1CCOCC1	-1.3
Cc1ccc(S(=O)(=O)NNC(=O)c2cc([N+](=O)[O-])ccc2N)cc1	-0.92
